Experimental data reported in the supplement of paper PMC10646978.
± gives the standard deviation.

How the values were obtained:
Details in all cases: modulator concentration 10 µM
[1] = test system: RAW-Dual (murine macrophage reporter line); assay: NF-kB reporter (SEAP) activity fold change vs agonist alone; higher = enhanced NF-kB activity
How it was run: (§1)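 Compound reached 10 μM final in each well by pin transfer, onto RAW-Dual murine macrophage reporter cells seeded at 50 000 per well in 384-well plates. After 1 hour at 37 °C, the cells were stimulated overnight with a PRR agonist. SEAP in the supernatant was read with QUANTI-Blue at 620 nm absorbance for NF-κB, and Lucia luciferase was read with QUANTI-Luc luminescence for IRF. Each signal was turned into fold change against the mean agonist-only control on the same plate, and two replicate plates were averaged with propagated errors.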

[2] = test system: RAW-Dual (murine macrophage reporter line); assay: IRF reporter (Lucia luciferase) activity fold change vs agonist alone; higher = enhanced IRF activity
How it was run: as §1

[3] = test system: RAW-Dual (murine macrophage reporter line); assay: viability score (confluency relative to resting cells, overnight) (fraction); higher = more viable, active = viable (0.7 or more)
How it was run: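 Overnight exposure to 10 μM final compound was carried out on RAW-Dual macrophages in 384-well plates. IncuCyte software generated two confluency masks over all wells imaged with IncuCyte. The viability score gives confluency in relation to resting cells. A compound met the cutoff if each mask exceeded 70% of resting cells.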

[4] = agonist: CpG ODN 1826 0.5 ug/mL

Structure (SMILES) | NF-kB reporter [1, 4] | NF-kB reporter ([1]; agonist: LPS 0.1 ug/mL) | NF-kB reporter ([1]; agonist: MPLA […]) | IRF reporter ([2]; agonist: 3'3'-cGAMP 10 ug/mL) | IRF reporter ([2]; agonist: LPS 0.1 ug/mL) | IRF reporter ([2]; agonist: MPLA […]) | viability score [3]
CSc1nc2cc(Oc3cccc(Cl)c3Cl)c(Cl)cc2[nH]1 | 0.416 ± 0.14 | 0.771 ± 0.084 | 0.63 ± 0.037 | 0.831 ± 0.025 | 1.41 ± 0.26 | 1.34 ± 0.21 | 0.921 (active)
Cc1cc(=O)nc(SCCc2ccccc2)[nH]1 | 1.13 ± 0.11 | 1.27 ± 0.082 | 1.15 ± 0.041 | 0.952 ± 0.079 | 1.06 ± 0.053 | 1.2 ± 0.091 | 0.687 (inactive)
CN(C)CCC=C1c2ccccc2Sc2ccc(Cl)cc21.Cl | 0.333 ± 0.095 | 0.862 ± 0.052 | 1.12 ± 0.13 | 0.412 ± 0.046 | 1.39 ± 0.18 | 1.69 ± 0.16 | 0.547 (inactive)
O=C(C=Cc1ccc(O)cc1)c1ccc(O)cc1O | 1.33 ± 0.36 | 1.09 ± 0.054 | 1.74 ± 0.12 | 0.305 ± 0.012 | 0.966 ± 0.1 | 0.81 ± 0.13 | 0.979 (active)
Cc1cc(OC2CN(C(=O)CSCc3ccccc3)C2)cc(=O)n1C1CC1 | 1.12 ± 0.056 | 1.07 ± 0.085 | 0.994 ± 0.05 | 0.658 ± 0.034 | 0.986 ± 0.086 | 1.11 ± 0.31 | 1 (active)
CCN(CC)C(=O)N1CCN(C)CC1 [Prestw-284] | 1.02 ± 0.063 | 1.03 ± 0.064 | 0.96 ± 0.062 | 0.974 ± 0.034 | 1.41 ± 0.24 | 1.28 ± 0.14 | 0.99 (active)
O=C(c1ccc(-c2nc3ccccc3s2)s1)N1CCOCC1 | 1.08 ± 0.11 | 1.02 ± 0.15 | 1.16 ± 0.17 | 0.879 ± 0.06 | 1.19 ± 0.25 | 1.21 ± 0.44 | 0.964 (active)
NC(=O)CSc1nc2ccccc2[nH]1 | 1.1 ± 0.088 | 1.07 ± 0.081 | 0.998 ± 0.037 | 0.985 ± 0.16 | 1.09 ± 0.13 | 0.992 ± 0.16 | 0.997 (active)
CCOc1ccc2nc(SC3CC(=O)N(c4cccc(Cl)c4)C3=O)sc2c1 (configuration not stated) | 0.954 ± 0.091 | 1.04 ± 0.058 | 0.785 ± 0.047 | 0.778 ± 0.046 | 1.11 ± 0.079 | 1.04 ± 0.16 | 1.01 (active)
Cc1cccc(Oc2ccc(NC(=O)c3ccco3)cc2)c1C | 0.683 ± 0.049 | 0.992 ± 0.12 | 1.12 ± 0.049 | 0.483 ± 0.054 | 0.965 ± 0.085 | 1.44 ± 0.22 | 0.991 (active)
COC(=O)C1C(=O)C(=CNCc2ccccc2)C(=O)CC1(C)C (configuration not stated) | 1.12 ± 0.1 | 0.99 ± 0.072 | 0.943 ± 0.035 | 1.04 ± 0.18 | 1.06 ± 0.049 | 0.992 ± 0.066 | 1 (active)
Cc1ccccc1OCC(O)CO (configuration not stated) | 0.813 ± 0.22 | 1.08 ± 0.054 | 0.955 ± 0.07 | 0.93 ± 0.058 | 0.951 ± 0.13 | 1.02 ± 0.12 | 0.997 (active)
COc1ccc(Oc2coc3cc(OC(=O)c4ccc(Cl)c([N+](=O)[O-])c4)ccc3c2=O)cc1 | 0.82 ± 0.063 | 0.981 ± 0.052 | 1.08 ± 0.094 | 0.892 ± 0.048 | 1.29 ± 0.08 | 1.43 ± 0.14 | 1.02 (active)
CCC(NC(C)C)C(O)c1ccc(O)c(O)c1 (configuration not stated) [Prestw-749] | 2.04 ± 0.12 | 1.13 ± 0.092 | 1.34 ± 0.13 | 0.988 ± 0.039 | 0.96 ± 0.051 | 1.08 ± 0.25 | 0.997 (active)
O=C(NC1CCCCC1)c1cccc(C(F)(F)F)c1 | 0.851 ± 0.31 | 1.09 ± 0.14 | 1 ± 0.12 | 0.775 ± 0.033 | 1.15 ± 0.16 | 1.47 ± 0.3 | 0.997 (active)
COc1ccccc1-c1cc(-c2ccccc2)nc(SCC(N)=O)c1C#N | 1.06 ± 0.17 | 0.918 ± 0.12 | 0.928 ± 0.073 | 0.596 ± 0.02 | 1.2 ± 0.18 | 1.41 ± 0.2 | 1 (active)
Cl.c1ccc(CC2=NCCN2)cc1 | 0.999 ± 0.14 | 1.08 ± 0.17 | 0.923 ± 0.051 | 0.887 ± 0.027 | 1.17 ± 0.22 | 1.13 ± 0.1 | 0.993 (active)
Cc1ccc(-c2cc(-c3ccccc3)nc(NN=Cc3ccc(Br)cc3)n2)cc1 | 0.976 ± 0.18 | 1.08 ± 0.084 | 1.01 ± 0.12 | 1.11 ± 0.031 | 1.07 ± 0.1 | 1.4 ± 0.21 | 0.997 (active)
CC(=NNC(=O)COc1ccc(Cl)cc1[N+](=O)[O-])c1cccc(Br)c1 | 0.961 ± 0.091 | 1.11 ± 0.064 | 0.89 ± 0.053 | 0.983 ± 0.032 | 1.47 ± 0.22 | 1.19 ± 0.22 | 1 (active)
O=c1oc2cc(O)ccc2c2ccccc12 | 1.05 ± 0.12 | 0.932 ± 0.085 | 1.06 ± 0.038 | 0.813 ± 0.15 | 1.06 ± 0.097 | 1.28 ± 0.17 | 0.782 (active)
O=C1c2ccccc2-c2nc3ccccc3n21 | 0.969 ± 0.17 | 1.24 ± 0.11 | 1.14 ± 0.12 | 0.983 ± 0.033 | 1.05 ± 0.21 | 1.28 ± 0.16 | 0.856 (active)
Cc1cc(C)n(CCCN2C(=O)c3cccc4cccc(c34)C2=O)n1 | 0.926 ± 0.084 | 1.04 ± 0.083 | 0.955 ± 0.11 | 0.993 ± 0.054 | 1.09 ± 0.075 | 1.14 ± 0.088 | 1.01 (active)
O=C(O)CCCCCN1C(=O)c2cccc3cccc(c23)C1=O | 0.97 ± 0.055 | 1.05 ± 0.094 | 0.948 ± 0.06 | 0.989 ± 0.05 | 1.35 ± 0.092 | 1.11 ± 0.1 | 1.01 (active)
CC(C)n1cnc(S(=O)(=O)N2CCC(S(=O)(=O)Cc3ccccc3)CC2)c1 | 0.891 ± 0.05 | 0.891 ± 0.072 | 1.02 ± 0.055 | 1.06 ± 0.062 | 1.3 ± 0.3 | 1.37 ± 0.34 | 1 (active)
CCN(CC)CCOC(=O)C(c1ccccc1)c1ccccc1 [Prestw-75] | 0.712 ± 0.11 | 1.14 ± 0.14 | 1.91 ± 0.9 | 1.2 ± 0.038 | 0.922 ± 0.09 | 1.09 ± 0.12 | 0.91 (active)
CC(C)C(=O)Nc1ccc([N+](=O)[O-])c(C(F)(F)F)c1 | 1.42 ± 0.3 | 1.06 ± 0.077 | 1.25 ± 0.2 | 0.762 ± 0.04 | 0.97 ± 0.11 | 1.04 ± 0.12 | 0.968 (active)
